# Screening data (PubChem)
# Rows were chosen to be rich in hits. Some 7.4% of all compounds tested hit in one or more screens of this group.
# FXIa mix inh: factor XIa (human) inhibition, mixture screen | P03951 | purified FXIa, fluorogenic substrate, pooled mixtures | inhibition, % at 5 µM | actives 0.19% (n = 62,000) | AID 680;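 further: each value is inhibition by a whole ten-compound pool holding the compound; 0% = enzyme with no mixture and 100% = wells lacking enzyme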
# Target sequence (P03951 19-387 limits assumed): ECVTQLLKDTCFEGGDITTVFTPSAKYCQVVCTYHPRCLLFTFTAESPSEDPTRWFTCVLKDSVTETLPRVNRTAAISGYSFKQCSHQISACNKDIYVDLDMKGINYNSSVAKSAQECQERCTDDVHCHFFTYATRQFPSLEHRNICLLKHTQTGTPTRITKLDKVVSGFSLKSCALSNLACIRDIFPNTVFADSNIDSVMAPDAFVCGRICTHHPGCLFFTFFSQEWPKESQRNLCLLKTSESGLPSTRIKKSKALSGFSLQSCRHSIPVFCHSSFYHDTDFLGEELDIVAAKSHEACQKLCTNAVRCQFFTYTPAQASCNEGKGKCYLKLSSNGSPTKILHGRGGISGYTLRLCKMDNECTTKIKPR
# Target sequence (P03951 388-625 limits assumed): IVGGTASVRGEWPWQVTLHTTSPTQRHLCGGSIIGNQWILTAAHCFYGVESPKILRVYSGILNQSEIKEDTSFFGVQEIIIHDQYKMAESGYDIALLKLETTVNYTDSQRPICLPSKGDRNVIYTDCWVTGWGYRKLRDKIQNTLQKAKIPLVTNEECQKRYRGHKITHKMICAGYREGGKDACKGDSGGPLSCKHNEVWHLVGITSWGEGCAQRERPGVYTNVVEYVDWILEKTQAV
# M1 antagonist: blocks the rat M1 muscarinic receptor response to acetylcholine; CHO-M1 cells, Fluo-4 calcium, ACh EC80 antagonist mode; stronger effect = lower value; B-score at 10 µM; actives 3.4% (n = 64,000); AID 628;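 active means calcium fluorescence response, raw or row-and-column corrected B-score, differing from the plate sample mean either way at a set confidence level, mostly lower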
# D1 allo mod: D1 dopamine receptor (human) allosteric modulation. B-score at 10 µM. P21728. actives 5.9% (n = 58,000). AID 641. HEK293 D1, CRE-luciferase, dopamine EC30 potentiation; actives deviate in either direction;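 active means luminescence count or its row- and column-corrected plate score outside the 99.7% band of the plate's sample wells, on either side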
# FXIIa mix inh: blocks human factor XIIa in pooled compound mixtures; P00748; purified FXIIa, fluorogenic substrate; inhibition, % at 5 µM; actives 0.2% (n = 62,000); AID 684;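 further: 0% = enzyme without compound and 100% = no enzyme blank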
# M1 agonist: activates the M1 muscarinic receptor | actives 3% (n = 64,000) | AID 626 | B-score at 10 µM | CHO-M1 cells, Fluo-4 calcium fluorescence, agonist mode; stronger effect = higher value;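 active means fluorescence rise, raw or as B-score row- and column-corrected plate score, outside the 99.7% band of its plate's samples, either direction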
# DAT uptake mod: changed human dopamine transporter uptake under cocaine IC80 | LLC-PK1 hDAT cells, [14C]-dopamine uptake with cocaine IC80; actives deviate in either direction | AID 449768 | actives 1.3% (n = 110,000) | B-score at 10 µM | Q01959;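 active means Z score or B-score, a plate-position-corrected score, falls beyond the plate's 99.7% confidence bounds, in either direction; inactive means both scores lie inside the 99.7% bounds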;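 further: scored against the spread of the other compound wells on the same plate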
# An asterisk follows results filed as active; · = not tested or not shown; ! = not confirmed by another sample. Unless noted, no stated cut-off is given here; in the data, active means inhibition above about 20% (passing the limit was not always enough); inactive means the rest.
SMILES,FXIa mix inh,M1 antagonist,D1 allo mod,FXIIa mix inh,M1 agonist,DAT uptake mod
Cc1nc(NC2=NCN(Cc3cccnc3)CN2)nc2ccccc12,-1,-11*,·,4,0.78,·
O=C(NCc1nc2ccccc2[nH]1)C1=C[C@@H](C2CCCCC2)C[C@@H](OCCCCO)O1,·,·,·,·,·,-0.35
COC(=O)c1cc(Br)c(=O)n(Cc2ccncc2)c1,6,-0.58,-0.002,8,-0.48,-0.93
COCCCNC(=O)c1cn(Cc2c(F)cccc2Cl)nn1,4,0.092,-3.9*,1,0.28,-1.5
CCCCc1ccc(-c2ccc(C)cc2O)nc1,3,1.2,-5.3*,-10,-1.2,0.01
O=C(O)C1C2C=CC(C2)C1C(=O)OC1CC2CCC1C2 (stereo not given),3,-0.14,-4.9*,20,-1.1,0.015
CC1=C(C(=O)OCc2ccccc2)C(c2ccccc2OS(=O)(=O)c2ccc([N+](=O)[O-])cc2)NC(=O)N1CCCC(=O)O (stereo not given),·,·,·,·,·,2.8*
CCOC(=O)COc1ccc(C(=O)NC2CCCCC2)cc1,-2,-0.56,-5.6*,4,-0.1,-0.13
COc1ccc2[nH]c(=O)c(CN(Cc3ccco3)Cc3nnnn3Cc3ccccc3)cc2c1,6,-0.18,0.54,-2,-0.46,0.89
CCOC(=O)c1cc(NC(=O)CSCCO)ccc1Cl,8,-1.2,-0.38,3,0.58,0.58
COc1ccc(NC(=O)CC2SC(=NCc3ccccc3OC)NC2=O)cc1 (stereo not given),2,-1.1,-4*,13,0.041,-0.37
Cc1ccc(C(=O)Nc2ccc(Cl)cn2)cc1,12,0.093,-4.1*,-19,-0.44,0.074
CCN1CCN(C(=O)c2nn(-c3ccccc3)c(=O)c3ccccc23)CC1,·,·,·,·,·,-0.36
CN(Cc1ccccc1)Cc1c[nH]c2ccccc12,8,-0.13,-4.5*,-21,-0.00087,1.3
Cc1ccc(C)c(N(CC(=O)N(C)C)S(C)(=O)=O)c1,4,1.3*,-0.45,6,1.5,0.74
Cc1c(NC(=O)CC(=O)Nc2c(C)n(C)n(-c3ccccc3)c2=O)c(=O)n(-c2ccccc2)n1C,3,-0.11,·,8,-0.086,-1.4
Cc1ccc(CNC(=O)CSc2n[nH]c(N)n2)cc1,9,0.025,-0.026,-15,-0.24,-0.83
Cc1ccc(-c2nc(-c3ccccn3)no2)cc1Cl,2,-0.11,-4.4*,6,-0.56,-0.5
Cc1c(Br)c([N+](=O)[O-])nn1C(C)C(=O)Nc1c(C)n(C)n(-c2ccccc2)c1=O (stereo not given),·,·,·,·,·,-0.087
CCOCCn1c(SCc2ccccc2)nc2c1c(=O)[nH]c(=O)n2C,5,-0.27,0.26,10,0.15,-0.12
CCn1c(SCC(=O)c2ccc3c(c2)Cc2ccccc2-3)nnc1-c1ccc(N)cc1,·,·,·,·,·,1.7*
O=C1[C@H]2[C@@H](C(=O)N1c1cc(Cl)cc(Cl)c1)[C@]1(C(=O)Nc3ccccc31)N1CCC[C@@H]21,6,0.48,0.28,2,-0.78,3.8*
COc1cccc(-n2c(SCC(=O)N3c4ccccc4CC3C)nnc2-c2ccco2)c1 (stereo not given),·,·,·,·,·,2.9*
Cc1ccc(S(=O)(=O)NC(=O)NCc2ccc(Cl)cc2)cc1,·,·,·,·,·,-1.3
COc1ccc(CCN2C(=O)c3[nH]nc(-c4ccccc4O)c3C2c2cccc(O)c2)cc1OC (stereo not given),7,-0.65,·,9,-0.14,2.7*
SMILES,FXIa mix inh,M1 antagonist,D1 allo mod,FXIIa mix inh,M1 agonist,DAT uptake mod
COc1ccc(OC)c(S(=O)(=O)N2CCC(C(=O)Nc3cc(C)ccc3C)CC2)c1,·,·,·,·,·,0.2
CCOC(=O)c1sc(C)c(C(=O)NC2CCCCC2)c1N,·,·,·,·,·,-2.7*
Cc1ccc(NC(=O)C2CCCN2S(=O)(=O)c2cccc3cccnc23)cc1F (stereo not given),7,0.96,0.19,5,0.18,0.74
O=C(Nc1nc2ccccc2s1)C1CC(=O)N(c2ccc(F)cc2)C1 (stereo not given),·,·,·,·,·,1.1
COc1ccc(OC)c(NC(=O)c2ccc(NC(C)=O)cc2)c1,-5,-1.2,-0.069,-5,-0.025,-1
COC(=O)CCC(=O)Nc1ccc(NC(=O)CCC(=O)OC)cc1,5,-0.76,-0.097,14,-0.087,-0.83
O=C(Nc1ccc(OC(F)F)c(Cl)c1)Nc1ccc2c(c1)OCO2,-1,0.00066,0.074,-1,1.7,-7*
CCCCn1c(=NC(C)=O)c(C#N)cc2c(=O)n3cccc(C)c3nc21,-17,0.049,-0.078,-16,21*,·
Clc1ccc(-n2cccc2/C=N/n2cnnc2)cc1,·,·,·,·,·,-1.6
CCn1c(COc2ccc(C)cc2)nnc1SCC(=O)C(C)(C)C,0,-0.029,-2.1,0,0.026,-0.81
CC(Oc1ccc(Cl)cc1Cl)C(=O)Nc1ccc(N2CCN(C)CC2)cc1 (stereo not given),0,-2.1,-4.8*,6,1.3,1.3
CCn1nc(NC(=O)c2ccncc2)c2cc3cc(C)ccc3nc21,-3,-0.0049,·,10,0.62,2.2*
CCCC(=O)Nc1nc2c(c(=O)[nH]1)CCCC2,·,·,·,·,·,0.28
COCCCn1c(SCc2cccc(C(F)(F)F)c2)nc2cc(OC)c(OC)cc2c1=N,·,·,·,·,·,1.1
Fc1ccc([C@@H]2CCNC[C@H]2COc2ccc3c(c2)OCO3)cc1,·,·,·,·,·,-3.7*!
Cc1ccsc1C(=O)OCc1nc2ccccc2c(=O)[nH]1,·,·,·,·,·,-0.23
CCCCn1c(SCC(=O)N2c3ccccc3Sc3ccccc32)nc2c1c(=O)n(C)c(=O)n2C,·,·,·,·,·,3.2*
C=CCc1cccc(CNc2c(C)n(C)n(-c3ccccc3)c2=O)c1O,2,-1.2,-0.033,-4,1.2,-0.1
Cc1cc(C)cc(C(=O)/C=C2\NC(=O)CS2)c1,1,-0.2,-1.8*,9,1.1,-0.62
CC(NC(=O)Cc1cccs1)C(c1cccs1)N1CCOCC1 (stereo not given),·,1.7*,-0.77,·,-0.32,0.71
COc1ccc(Nc2ncnc3c2cnn3Cc2ccccc2)cc1,7,-0.5,·,12,0.6,3.2*
CC12CC(NC(=O)N1c1cccc(C(=O)N3CCN(c4ccccn4)CC3)c1)c1ccccc1O2 (stereo not given),6,0.071,0.22,10,1.2,1.9
Cc1cc(C(=O)N2CCN(c3ncccn3)CC2)c2cc(F)ccc2n1,-3,-0.089,·,4,-0.84,1.5
CCC1Sc2ccccc2N(CC(=O)NCCC2=CCCCC2)C1=O (stereo not given),·,·,·,·,·,1.2
O=C(O)CCc1ccc(-c2ccc(Cl)cc2)n1CC(=O)O,11,0.18,-3.7*,3,-0.63,0.097
SMILES,FXIa mix inh,M1 antagonist,D1 allo mod,FXIIa mix inh,M1 agonist,DAT uptake mod
CCCc1[nH]nc2c1C(c1cn[nH]c1-c1ccc(F)cc1)C(C#N)=C(N)O2 (stereo not given),21*,1.4,0.24,1,-1.5,·
Cc1ccc(-n2c(SCC(=O)NCC3CCCO3)nc3n[nH]c(C)c3c2=N)cc1Cl (stereo not given),·,1.4,-0.79,·,2,1.1
COc1ccc2sc(NC(=O)c3ccco3)nc2c1,6,0.68,-5.7*,14,-1.1,-0.52
COc1ccc(Cc2nnc(NC(=O)c3cccs3)s2)cc1,3,0.4,0.094,8,-0.0067,-0.59
O=C(CSc1nnc(Cc2ccccc2)o1)N1CCCc2ccccc21,5,-0.21,-0.58,2,0.0034,2.6*
CCOC(=O)C1CCN(C(c2ccccn2)c2c(C)[nH]c3ccccc23)CC1 (stereo not given),·,·,·,·,·,-0.64
COc1ccc(C)cc1S(=O)(=O)N1CCCCC1,3,-0.1,-0.081,6,-0.37,0.036
CC/C(=N\n1nnnc1Nc1ccccc1)c1ccccc1,·,·,·,·,·,1.2
